The full ranking holds about 33,000 sequences; the median of “E-score (-0.5 to 0.5)” is about -0.056, and the highest 2% start at about 0.38. Many of the other results were omitted from the sample, so the highest values are more common in it than they were.

The target of the assay is Stb4 (UniProt P50104). Briefly: PBM E-score (8-mer binding enrichment) (E-score (-0.5 to 0.5)); higher = stronger / more preferred TF binding. The note with it: protein concentration: 200 nM; construct: GST-DNA-binding domain. The gist of the method: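 Yeast transcription factors, full-length or as DNA-binding domains, were expressed with a GST tag using PURExpress in vitro transcription/translation. At about 100-200 nM they were applied to universal all-10-mer Agilent arrays, double-stranded by primer extension on fresh or once-stripped slides. Fluorescent anti-GST detected bound protein, and masliner normalised the scans. E-scores for ungapped eight-base words, pooled with reverse complements, came from the Universal PBM Analysis Suite.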
Chain of UniProt P50104 (P50104 whole entry, the tested form may be a part): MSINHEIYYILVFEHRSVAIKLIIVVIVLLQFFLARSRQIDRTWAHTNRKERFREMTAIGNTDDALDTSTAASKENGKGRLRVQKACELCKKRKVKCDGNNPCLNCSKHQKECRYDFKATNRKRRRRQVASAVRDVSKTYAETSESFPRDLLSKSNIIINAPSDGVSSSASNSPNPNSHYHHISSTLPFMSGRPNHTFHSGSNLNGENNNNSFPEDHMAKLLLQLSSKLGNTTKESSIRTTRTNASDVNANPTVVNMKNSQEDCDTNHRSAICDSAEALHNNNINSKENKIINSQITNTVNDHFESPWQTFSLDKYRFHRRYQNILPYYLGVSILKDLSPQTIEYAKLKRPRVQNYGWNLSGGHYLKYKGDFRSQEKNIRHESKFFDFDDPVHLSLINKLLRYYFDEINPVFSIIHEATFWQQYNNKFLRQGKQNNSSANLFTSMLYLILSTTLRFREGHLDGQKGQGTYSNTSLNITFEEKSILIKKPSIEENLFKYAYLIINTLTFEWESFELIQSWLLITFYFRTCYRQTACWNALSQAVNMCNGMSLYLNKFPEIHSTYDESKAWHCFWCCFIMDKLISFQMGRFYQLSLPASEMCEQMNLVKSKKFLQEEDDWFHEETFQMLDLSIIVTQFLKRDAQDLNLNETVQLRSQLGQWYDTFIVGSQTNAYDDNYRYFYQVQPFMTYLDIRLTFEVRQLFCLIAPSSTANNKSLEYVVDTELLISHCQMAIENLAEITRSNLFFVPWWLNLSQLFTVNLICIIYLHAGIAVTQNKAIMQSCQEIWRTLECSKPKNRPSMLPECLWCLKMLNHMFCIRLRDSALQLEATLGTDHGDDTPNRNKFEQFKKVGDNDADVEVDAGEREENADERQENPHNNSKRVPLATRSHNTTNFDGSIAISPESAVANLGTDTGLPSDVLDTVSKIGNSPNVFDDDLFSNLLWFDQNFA
Consider AGTTCGCA, for which the “PBM E-score” value was -0.158. In the case of ATATTCGG, the “PBM E-score” value was determined as 0.399. TAGCCGGA: the “PBM E-score” value is 0.384. For ACGTCCCT, the “PBM E-score” value is -0.32. On to ACCGAGAC, for which the “PBM E-score” value was 0.357. With AACGGAAC the figure was 0.348; with ATCGGCGA, 0.226; with CTCCGGAC, 0.285. Next, ATTCGGTA: 0.36.

With GTTTCCGA, the “PBM E-score” value amounted to 0.466.

In the case of GCTCGGAC, the “PBM E-score” value was determined as 0.391. On to ACCCGACG, for which the “PBM E-score” value is 0.425. With ACAACGGC the figure was 0.108; with AAGTTCCT, -0.00611; with GTCTATTA, -0.00563. Turning to ACCGAAAA, the “PBM E-score” value is 0.337. Consider CTCCGACA, for which the “PBM E-score” value came to 0.227. For the sequence GATCGGCC, the “PBM E-score” value was 0.218. With CCTCGGAA the figure was 0.484. For the sequence CGGAAGTA, the “PBM E-score” value came to 0.419. Next, ATATCCTA: -0.0944. With GACTCGCA, the “PBM E-score” value was -0.0572. Next, AAGTCGGA: 0.372; AGTATCAT: 0.0471. CCGCCGAA: the “PBM E-score” value came out at 0.4.

Consider AATTCGGA, for which the “PBM E-score” value worked out at 0.447. Next, GGGAACAA: 0.225; ATTCTCCG: 0.264. In the case of ACCGGATC, the “PBM E-score” value was 0.353. CTCGTAGA: the “PBM E-score” value was -0.246. With CGCATCCA the figure was -0.126; with ATTGGATA, -0.121. CCTCGGCA: the “PBM E-score” value was determined as 0.461.

Consider ACTAGGGG, for which the “PBM E-score” value came out at -0.0854. Regarding AGAGCTCT, the “PBM E-score” value was -0.0781. Turning to CACCCAGG, the “PBM E-score” value was found to be -0.115. With GTCCTCGA the figure was -0.228; with ACCACATG, -0.182; with CCGAGCGA, 0.403. With AAGGCGGG the figure was -0.0393; with CTCTCGAC, -0.293. GTAGTCAC: the “PBM E-score” value was -0.16. For the sequence AGTCCGGC, the “PBM E-score” value was determined as 0.0945. Regarding AGAGTGTA, the “PBM E-score” value was -0.094. With AACTCGCG the figure was -0.00482; with GCATGAAA, -0.101; with CTATTCAG, -0.288.

As to ACTCTATC, the “PBM E-score” value worked out at -0.0391. Next, ATGCAGAG: -0.146; ACTGGTGA: -0.226; ATTGGTAA: -0.137. With GTTCGGCA the figure was 0.418; with AGCTTCCC, -0.00142; with CCGAGACA, 0.372. For the sequence CGCCACGC, the “PBM E-score” value was -0.108. Next, CTATCGGC: 0.26. With TATCGGAA the figure was 0.431. Next, CCCGGACA: 0.264; ATGCCAAA: -0.302.

Take CTCCCGAG: the “PBM E-score” value turned out to be 0.445.

Turning to ATTTATGG, the “PBM E-score” value was -0.152. Next, TCGCATAA: -0.0545; ACGATCCA: -0.0732; AGGATACC: 0.0351. With AGGAACTC the figure was -0.0879; with GCACCCCA, -0.0865. With AACGAGCT the figure was -0.256.

GTCCTCCA: the “PBM E-score” value is -0.138. With ATGCCGAC the figure was 0.333. Turning to AGATAGTG, the “PBM E-score” value was -0.0913.

In the case of GCTCGGAA, the “PBM E-score” value is 0.482. With AGCTTCGG the figure was 0.395. With ACGCTCGC the figure was -0.227; with GTAACCGA, 0.386. With TCAGGGCA, the “PBM E-score” value turned out to be -0.18. With CACTTGGA the figure was -0.087. Consider GCGGATAC, for which the “PBM E-score” value was 0.367. With AGCCCGAC the figure was 0.0817; with GCAAGTGA, -0.0836.

In the case of CGATCGGA, the “PBM E-score” value came out at 0.322. Next, CATCCGCA: 0.314.

ATATTCCC: the “PBM E-score” value was 0.32. Next, GAGCCCAA: -0.16.

As to AGCATTGG, the “PBM E-score” value was determined as -0.12. AAGATCCC: the “PBM E-score” value is 0.126. With ACCCCGGA the figure was 0.232.

Values taken from the supplement of paper PMC3334620.
